Only some compounds are listed: those with a hit (about 10% of all), similar ones and a draw of the others.
PNC assembly inh: blocks assembly of the perinucleolar compartment. PC3M PTB-GFP, PNC prevalence imaging, 16 h; hits give low values. activity change (PNC), negative = inhibition, % at 10 µM. actives 3.1% (n = 140,000). AID 2417;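 active = readout at or below -70, meaning at least 70% loss of cells showing the perinucleolar compartment, a nuclear body marking cancer cells; inconclusive = readout between -30 and a set limit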;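 also: plate controls were DMSO wells for no effect and camptothecin positive control wells for full effect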
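PC3M cells stably expressing PTB-GFP, 750–1000 cells/well, treated 16 h at 37 °C with compound (23 nl of library stock), in duplicate. After paraformaldehyde fixation and Hoechst stain, imaged at 20x; PNC prevalence scored by image analysis.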
ALDH1A1 block: ALDH1A1 (human) enzyme inhibition; AID 1030; Purified ALDH1A1, NADH fluorescence, propionaldehyde substrate; actives 7.3% (n = 220,000); Potency, µM (doses to about 75.3 µM), without a hit: top-dose activity, negative = inhibition, usual class: inhibitors; active = well fitted inhibition curve with a large enough effect, not every such curve was filed as active; inconclusive = small, poorly fitted or top-dose-only effect, or another doubt; inactive = no such curve, though single readings can be large or run the other way;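 also: potency is read from the fitted curve at half-maximal effect; plate controls were no enzyme wells and a reference inhibitor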
ALOX12 inhib: 12-hLO (ALOX12) enzyme inhibition. P18054. purified 12-hLO, xylenol orange hydroperoxide absorbance. Potency, µM (series often up to 57.1 µM), for inactives: top-dose activity change, negative = inhibition, usual class: inhibitors. actives 0.12% (n = 150,000). AID 1452; also: potency is read from the fitted curve at half-maximal effect; nearly all actives have a fitted effect of over 55% in size
Target sequence (P18054 whole entry, looked up): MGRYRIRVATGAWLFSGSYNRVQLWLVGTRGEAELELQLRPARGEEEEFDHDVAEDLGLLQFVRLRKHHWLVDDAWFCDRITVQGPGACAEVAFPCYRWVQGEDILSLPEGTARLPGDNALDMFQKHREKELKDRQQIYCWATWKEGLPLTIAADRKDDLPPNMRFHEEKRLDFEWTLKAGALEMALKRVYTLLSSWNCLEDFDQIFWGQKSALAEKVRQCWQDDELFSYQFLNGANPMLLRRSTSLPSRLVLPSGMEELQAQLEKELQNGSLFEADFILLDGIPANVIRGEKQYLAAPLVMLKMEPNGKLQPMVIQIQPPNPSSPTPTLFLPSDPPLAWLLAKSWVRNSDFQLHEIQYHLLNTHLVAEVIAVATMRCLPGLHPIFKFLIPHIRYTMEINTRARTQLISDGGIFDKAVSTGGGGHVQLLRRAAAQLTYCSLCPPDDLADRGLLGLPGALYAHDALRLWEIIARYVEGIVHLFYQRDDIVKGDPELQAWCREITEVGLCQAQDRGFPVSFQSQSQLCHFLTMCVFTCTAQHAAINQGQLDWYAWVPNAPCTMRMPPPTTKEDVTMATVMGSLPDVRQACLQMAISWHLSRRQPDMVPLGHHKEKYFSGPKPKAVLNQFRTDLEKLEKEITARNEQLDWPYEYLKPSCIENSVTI
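Purified human 12hLO (150 nM final) was preincubated with compounds for 15 min at room temperature in 25 mM Hepes pH 7.0, 0.01% Triton X-100, then reacted with 40 uM arachidonic acid for 30 min. Hydroperoxide was detected with ferrous iron/xylenol orange.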
GLA spleen mod: inhibits or activates alpha-galactosidase in human spleen homogenate | P06280 | human spleen homogenate, 4MU-alpha-Gal fluorescence, 40 min | Potency, µM (highest dose often 80 µM), inactives show at the highest dose activity change, negative = inhibition, usual class: inhibitors | actives 0.008% (n = 240,000);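 also: potency is read from the fitted curve at half-maximal effect; 0% = enzyme with vehicle and -100% = no enzyme basal signal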
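Human spleen homogenate (1 ug) was the enzyme source, with 4-methylumbelliferyl-alpha-D-galactopyranoside (1 mM final) in pH 5.0 citrate buffer with 0.01% Tween-20. Compounds were titrated; after 40 min at 37C, NaOH/glycine stop, 4-MU fluorescence read; AC50 from Hill fits.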
HPGD block: HPGD (human) dehydrogenase inhibition; purified HPGD, NADH fluorescence kinetic, PGE2 substrate; actives 4.3% (n = 150,000); Potency, µM, for the others: top-dose activity change, negative = inhibition, most hits filed as inhibitors; P15428; active = well fitted inhibition curve with a large enough effect, not every such curve was filed as active; inconclusive = small, poorly fitted or top-dose-only effect, or another doubt; inactive = no such curve, though single readings can be large or run the other way; also: potency is read from the fitted curve at half-maximal effect
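NADH formation kinetics: reaction with 30 uM PGE2 and 1 mM NAD+ (final), 20 nM enzyme, Tris-HCl pH 8 with Tween 20, after 15 min compound preincubation at room temperature. Fluorescence change, last versus first of five reads.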
GLA inh pH 4.5: inhibitors of human alpha-galactosidase A at pH 4.5 | P06280 | purified enzyme, 4-MU-alpha-Gal fluorescence, pH 4.5 | activity change, negative = inhibition, % at 105 µM | 230,000 tested, under 10 active | AID 1467;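 also: 0% = full activity with enzyme and -100% = basal without enzyme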
Numbers without * were called inactive; u = inconclusive; x = no result given. Unless noted, calls follow the shape of the dose curve; as a rule, active = well fitted curve in the direction sought with a large enough effect; inconclusive = small, poorly fitted or top-dose-only effect, or another doubt; inactive = no such curve, though single readings can be large; an effect the other way counts as inactive or inconclusive. Unless noted, % is scaled to controls: 0 for no effect and ±100 for the full control effect.

SMILES | PNC assembly inh | ALDH1A1 block | ALOX12 inhib | GLA spleen mod | HPGD block | GLA inh pH 4.5
CCOC(=O)C(NC(C)=O)(Nc1ccc(S(=O)(=O)Nc2cc(C)on2)cc1)C(F)(F)F (centres undefined) | -11 | 18% | -3% | -3% | -2% | 2
CN1C(C(=O)NCc2cccc(C(F)(F)F)c2)CC2Cn3c(nc4cc(Cl)c(Cl)cc43)C21 (centres undefined) | x | x | x | -15% | x | 14
COC(=O)C/C=C/[C@@H](C)[C@H](NC(=O)OCC(Cl)(Cl)Cl)c1cccc(OC)c1 | x | -8% | x | 3% | -4% | -1
Cc1ccc(Cn2c(CN3CCOCC3)nc3c2c(=O)n(C)c(=O)n3C)cc1 | -100* | 10µM* | 12% | 4% | -15% | 5
Cc1c(CCOC(=O)C23CC4(C)CC(C)(CC(C)(C4)C2)C3)sc[n+]1CC(=O)c1ccccc1 | x | 9% | x | 4% | x | 2
Cc1ccc(C2=N/C(=C\N3CCCCC3)C(=O)O2)cc1 | -18 | u | -1% | -4% | u | 0
COc1cccc(Cn2c(=O)c(-c3cc(F)cc(F)c3)nc3cnc(N4CCOCC4)nc32)c1 | x | 14% | x | 6% | x | x
N#CC1=C(N2CCCCC2)c2cc3c(n2C1=O)CCCC3 | 0 | 8.9µM* | -9% | 2% | 25µM* | 3
CC(CN1CCOCC1)C(=O)c1ccccc1 (centres undefined) | 58 | 32µM* | 4% | -6% | -5% | 4
COc1ccc2cc(C(=O)Nc3ccc(Cl)cc3)sc(=O)c2c1OC | -23 | 14% | -2% | 0% | -10% | -4
O=C(NCc1nnc(SCC(=O)N2CCCC2)o1)c1c(F)cccc1Cl | 28 | 2% | -1% | 0% | -4% | 3
S=c1nc(-c2cc(Cl)ccc2Cl)[nH][nH]1 | x | 6.3µM* | x | 5% | x | 5
COc1ccc(-c2nc3ccccc3c(=O)n2CCOc2ccccc2C)cc1 | -121* | u | 0% | -2% | -27% | 3
Cc1cnc(CNc2ncnc3ccc(-c4cccc(C#N)c4)cc23)cn1 | x | -13% | -3% | -3% | -7% | -20
CCOc1cc(Cl)c(NC(=O)CC)cc1OCC | -114* | 9% | -4% | -5% | -1% | 5
NC(=S)N/N=C/c1coc2c(ccc3ccccc32)c1=O | -28 | 2.2µM* | -2% | 8% | -12% | 1
Cn1c(=O)c2c(nc(CN3CCN(CCO)CC3)n2CCc2ccccc2)n(C)c1=O | x | 28µM* | x | 4% | x | 7
CCN1CCCC1CNCc1cccc(OC)c1OCc1ccccc1F (centres undefined) | -28 | -1% | -8% | -6% | -1% | 1
COc1cccc(-c2cc(C(=O)N/N=C/c3ccccc3O)[nH]n2)c1 | x | 2% | -8% | x | -3% | x
Cc1ccc2c(C)nc(Nc3nc(CSc4nnnn4-c4ccccc4)cc(=O)[nH]3)nc2c1 | u | 4µM* | 2% | 6% | -24% | -1
COC(=O)CCC(=O)Nc1ccc(OC)cc1 | -8 | u | 9% | 6% | -7% | 5
CCCCC/C=C\C/C=C\CCCCCCCCCC(=O)NCCCC(=O)O | x | -1% | 2% | -3% | -4% | -3
COC(=O)C1CC1C(NC(=O)[C@H]1CCCCN1)c1ccccc1 (some centres undefined) | x | -10% | 2% | 4% | 0% | -10
Brc1ccccc1-c1nnc(CSc2nnnn2-c2ccccc2)o1 | 35 | 10µM* | 0% | 12% | 16µM* | -3
Cn1c(=O)c2c(nc(CN3CCC(C(N)=O)CC3)n2Cc2c(F)cccc2Cl)n(C)c1=O | 54 | u | 1% | 3% | -3% | 0
SMILES | PNC assembly inh | ALDH1A1 block | ALOX12 inhib | GLA spleen mod | HPGD block | GLA inh pH 4.5
Cc1ccc(NC(=O)C2OCCc3ccccc32)cc1Cl (centres undefined) | x | -18% | x | -5% | x | -3
S=c1[nH]nc(CSCCOc2ccccc2)o1 | x | 20µM* | x | 7% | x | -13
c1c2c(cc3sc(N4CCCCC4)nc13)OCO2 | 2 | 22µM* | -5% | -9% | 22µM* | -1
CCn1nc(C(=O)NNC(=O)COc2ccccc2C)c2ccccc2c1=O | -113* | 7% | -1% | -15% | -6% | 0
O=C(CSc1nc(-c2ccco2)cc(C(F)(F)F)n1)Nc1ccc(C(=O)N2CCCCC2)cc1 | -16 | 14µM* | -1% | -3% | 0.56µM* | -12
COc1ccccc1Nc1nc(N)nc(CN2CCC(Cc3ccccc3)CC2)n1 | u | 13µM* | -3% | -6% | u | -14
Cc1csc(NC(=O)c2cccn2C)n1 | 19 | 4% | 3% | 6% | u | 10
Fc1ccc(CN2CCCCCCC2)cc1F | u | 18µM* | -1% | 6% | -6% | -5
N[C@H](CO)Cc1cnc[nH]1 | x | -6% | 0% | 2% | 2% | -1
COc1cc(C(=O)OC2CC[C@]3(C)C4CCC5[C@]6(O)CC(O)[C@]7(O)C(CN8CC(C)CCC8[C@]7(C)O)[C@]6(O)C[C@@]53O[C@]24O)cc(OC)c1OC (some centres undefined) | x | 2% | -4% | 14% | -4% | 0
O=C(c1cc(N2C(=O)C3C4CCC(C4)C3C2=O)ccc1Cl)N1CCN(c2ccc(F)cc2)CC1 (centres undefined) | 1 | -8% | 3% | -12% | -17% | 0
Cc1ccc(C)c(S(=O)(=O)N/N=C2/CCCc3ccccc32)c1 | 0 | u | 4% | 7% | -15% | -1
CCOc1ccccc1N(CC(=O)OC)S(C)(=O)=O | -106* | -14% | 2% | 1% | -7% | -8
NS(=O)(=O)c1ccc(N/N=C/c2ccccc2Br)cc1 | x | 7% | x | 4% | x | -8
Fc1ccccc1CSc1ccc(-c2ccco2)nn1 | x | 28µM* | x | 2% | x | -4
CN1CC[C@@]2(CCCN(C(=O)c3cccn3C)C2)C1 | x | 7% | -3% | 21% | -1% | x
O=C(c1cc(-c2cccnc2)nc2ccc(Br)cc12)N1CCN(c2ncccn2)CC1 | u | -5% | -7% | -5% | 16µM* | -7
CCOC(=O)C1=C(NC(=S)NC(=O)c2ccccc2)c2ccccc2CC1C(C)C (centres undefined) | -96* | 15µM* | -23% | -2% | -15% | -4
CC(=O)c1ccc2c(c1)C1C=CCC1C(C(=O)O)N2 (centres undefined) | x | u | x | -18% | x | 0
O=C(c1cc2cc(Br)cc(Br)c2oc1=O)N1CCCc2ccccc21 | 20 | u | -4% | 5% | -15% | -9
CNC(=S)N/N=C1\C(=O)c2cccc3cccc1c23 | -11 | u | 5% | 5% | -16% | -5
O=C1CN(C(=O)COC(=O)COc2ccc3c(c2)CCC3)c2ccccc2N1 | -8 | u | -6% | 0% | 14µM* | 7
CCOC(=O)c1sc(N(Cc2ccccc2)C(=O)COC(=O)c2ccc(O)cc2)nc1C | u | 14µM* | -5% | 5% | u | -8
COc1cccc(-c2nnc3sc(-c4ccccn4)nn23)c1 | 23 | -1% | -12% | -16% | 22µM* | 3
COc1ccc(CCNC(=O)CSc2nncn2N)cc1OC | -82* | u | 2% | -7% | -12% | 0

Screening data deposited in PubChem by National Center for Advancing Translational Sciences (NCATS).
